Our source for the growth values is PubChem BioAssay (NCI).

This is part of a sample that, as a whole, favours compounds with a hit. Of some 83,000 tested, about 20% had one in any assay.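 Cell lines were cultured in 96-well plates, exposed to a single compound concentration, and assessed for percent growth 48 hours later.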 Values without a mark were called inactive. The source made the active and inactive calls. The calls were made as follows: active = growth percent below 10; inactive = the rest.

Common to all, as to assay: NCI-60 one-dose screen, 48 h (100 = growth as untreated, 0 = no growth, -100 = all killed)
What all share (conditions): 10 µM unless noted

Assay [1] has as its system NCI-H23 lung.
The subject of assay [2] is NCI-H226 lung.
In assay [3] the test system is NCI-H322M lung.
Assay [4] has as its system HOP-62 NSCLC.
The test system of assay [5] is NCI-H460 lung.
Assay [6] relates to HOP-92 NSCLC.
For assay [7], the system named is NCI-H522 lung.
Assay [8] relates to A549/ATCC NSCLC.
Assay [9] has as its system 786-0 renal.
For assay [10], the system named is COLO 205 colon.

In the case of `CC1CN(C2CCCCC2)C(=S)N(c2ccccc2)C1=O` (stereo not given), the growth was 100% in assay [1]; 115% in assay [2]; 107% in assay [3]; 93.7% in [4]; 107% in [5]; 92.8% in assay [6]. Moreover, the growth in assay [7] was 116%; in assay [8], 102%; in assay [9], 92.2%; in assay [10] it was 127%.
On to `CCc1ccc(Oc2c(-c3ccc(OCc4ccc(Cl)cc4)cc3O)nn(C)c2C(F)(F)F)cc1`, for which the growth is -14.2% (active) in assay [1]; 6.86% (active) in assay [2]; 13.6% in assay [3]; -35.2% (active) in assay [4]; -20% (active) in [5]; -25.3% (active) in assay [6]. For the same molecule, the growth in [7] is -33.5% (active); in assay [8], 3.73% (active); in assay [9], -37% (active); in [10] it was -75.2% (active).
As for `Cc1nn(-c2ccccc2)c(-n2ccnc2)c1/C=N/Nc1nc(-c2ccc(Cl)c(Cl)c2)cs1`, the growth in [1] is 12.5%; in assay [2], 51.9%; in assay [3], 76%; in assay [4], 10.8%; in [5], 3.5% (active); in [6], -22.9% (active). In addition, the growth in [7] was 31.5%; in [8], -8.24% (active); in assay [9] it was 20.7%; in assay [10], 52.1%.
On to `O=c1c2cc(F)ccc2sc2c(N3CCCCC3)nc3ccccc3c12`, for which the growth in [1] is 95.8%; in [2], 86%; in [3] it was 90.1%; in [4], 99.3%; in [5], 109%; in [6], 84.2%. The growth in assay [7] was 98.5%; in [8], 96.2%; in [9], 95.8%; in [10], 106%.
Consider `O=C1CSC(c2c(Cl)cccc2Cl)N1c1nc(Cl)cc(=O)[nH]1` (stereo not given), for which the growth in assay [1] was 104%; in assay [2], 99.8%; in assay [3] it was 177%; in assay [4], 95.8%; in assay [5], 101%; in [6], 65%. The growth in [7] was 75.8%; in [8], 103%; in assay [9], 90.7%; in assay [10], 111%.
With `COc1cc(OCc2cccc(-c3ccc(C(O)c4nccs4)cc3)c2C)cc(OC)c1CNCCNC(C)=O` (stereo not given), the growth was 98.1% in [1]; 96.2% in assay [2]; 99.1% in [3]; 108% in assay [4]; 101% in assay [5]; 81.8% in assay [6]. For the same molecule, the growth in assay [7] was 101%; in [8] it was 96.3%; in [9] it was 102%; in [10] it was 104%.
For `CN1C(=C2C(=O)OC(C)(C)OC2=O)CCC1C(=O)NCc1ccc(Cl)cc1Cl` (stereo not given), the growth was 97.9% in assay [1]; 79.1% in [2]; 107% in assay [3]; 85.4% in [4]; 100% in assay [5]; 85.3% in assay [6]. The growth is 54.2% in assay [7], 79.5% in assay [8], 103% in assay [9] and 103% in [10].
For the molecule `N#Cc1c(-c2ccc(Cl)cc2)nc2c(c(-c3ccccc3)nn2-c2ccccc2)c1-c1ccc(O)cc1`, the growth was 49% in [1]; 65.9% in assay [2]; 70.8% in [3]; 49.9% in [4]; 25.1% in assay [5]; 56.4% in [6]. Moreover, the growth in assay [7] is 55.6%; in assay [8], 41.9%; in [9], 17.7%; in assay [10], 52.6%.
On to `Cn1cc(-c2cc3ncnc(Nc4ccc(CC(=O)Nc5cc(C(C)(C)C)on5)cc4)c3s2)cn1`, for which the growth in assay [1] is 50.2%; in assay [2], 26%; in [3], 32.9%; in assay [4] it was 58.1%; in assay [5], 28.4%; in assay [6] it was 35.8%. The growth was 36.3% in [7], 21.6% in assay [8], 36% in assay [9] and 24.7% in assay [10].
Turning to `N#Cc1c(-c2ccccc2)nc(SCC(=O)Nc2nc(-c3ccc(Cl)cc3)cs2)[nH]c1=O`, the growth in assay [1] is 84.1%; in [2], 95.9%; in assay [3] it was 97.9%; in assay [4], 90.2%; in [5], 106%; in [6], 80.7%. Moreover, the growth in [7] is 77.6%; in assay [8], 94.6%; in assay [9], 96.2%; in assay [10] it was 106%.
Take `Cc1c(C(=O)NCCCc2ccccc2)sc2ncc(-c3ccc(Br)cc3)n12`: the growth in assay [1] was 91.7%; in assay [2], 102%; in [3], 100%; in assay [4], 99.3%; in assay [5], 107%; in assay [6], 113%. For the same molecule, the growth in [7] was 98.5%; in [8], 108%; in assay [9], 100%; in assay [10], 113%.
As to `Nc1ccc(Sc2ccc([N+](=O)[O-])c3nonc23)cc1`, the growth in assay [1] was 95.8%; in assay [2], 96.5%; in [3], 101%; in [4] it was 92.2%; in assay [5], 96.7%; in [6] it was 103%. In addition, the growth is 2.03% (active) in assay [7], 89.8% in assay [8], 93.5% in assay [9] and 40.6% in assay [10].
As to `O=C(Cc1ccc(F)c(Cl)c1)Nc1cc(C2(C(F)(F)F)CC2)nn1CC1CCCCC1`, the growth was -2.27% (active) in assay [1]; 14.5% in assay [2]; 9.83% (active) in assay [3]; -8.44% (active) in assay [4]; 3.01% (active) in assay [5]; -14.9% (active) in assay [6]. For the same molecule, the growth was -28.1% (active) in assay [7], 9.72% (active) in [8], 9.17% (active) in [9] and -86.2% (active) in assay [10].
On to `O=C(/C=C/c1cccc2ccccc12)c1ccc(NC(=O)c2ccccc2CN2C(=O)c3ccccc3C2=O)cc1`, for which the growth in assay [1] is 67.3%; in assay [2], 93.4%; in [3] it was 79.7%; in assay [4] it was 94.2%; in assay [5] it was 79.9%; in [6], 80.2%. The growth in assay [7] was 68.4%; in [8], 78.6%; in [9], 97%; in [10] it was 101%.
For the molecule `Cn1cc(C(=O)c2nc(-c3cn(C)c4ccc(F)cc34)no2)c2cc(F)ccc21`, the growth is 92.5% in assay [1]; 89.1% in assay [2]; 84% in assay [3]; 92.2% in assay [4]; 90.7% in assay [5]; 83.6% in [6]. The growth in assay [7] was 79.3%; in assay [8] it was 87.5%; in assay [9], 107%; in assay [10] it was 103%.
With `CCCCCCCCCCCCCCCCCCOc1ccccc1CC(=O)OCC[N+](CC)(CC)CC`, the growth in assay [1] is 13.1%; in assay [2] it was 53.7%; in assay [3], 70.6%; in assay [4], 41%; in assay [5], 34.6%; in [6], 6.81% (active). Moreover, the growth was 10.5% in assay [7], 29.3% in assay [8], 22.6% in assay [9] and -27.3% (active) in [10].
Turning to `C[C@]12CC[C@@H]3c4cc(OC(F)F)c(OS(N)(=O)=O)cc4CC[C@H]3[C@@H]1CC[C@@H]2OS(N)(=O)=O`, the growth in assay [1] was 36.2%; in assay [2], 93.2%; in [3], 65.7%; in assay [4] it was 44.4%; in assay [5], 15.1%; in assay [6], 57.3%. The growth in [7] is 45.7%; in assay [8], 43.5%; in assay [9], 67.5%; in assay [10], 116%.
Turning to `CCc1cccc2c3c(sc12)C(c1ccc(Cl)cc1)C(C#N)=C(N)O3` (stereo not given), the growth in assay [1] was 22.5%; in assay [2], 41.2%; in assay [3], 49.6%; in assay [4], 36.9%; in assay [5], 10.2%; in [6] it was 66.7%. Moreover, the growth in assay [7] is 16.8%; in assay [8] it was 34.6%; in [9] it was 26.9%; in [10] it was 9.3% (active).
As for `O=C1/C(=C/c2ccc(F)cc2)Sc2c(Br)cccc21`, the growth in assay [1] is 50%; in [2], 79.4%; in assay [3] it was 72.6%; in [4], 69.1%; in assay [5] it was 93.6%; in [6], -3.06% (active). Further, the growth is 70.9% in assay [7], 68.9% in [8], 100% in assay [9] and 105% in assay [10].
Consider `N#Cc1ccc(NC(=O)c2sc3nc4c(cc3c2N)C(=O)CCC4)cc1`, for which the growth in assay [1] is 106%; in [2] it was 93.7%; in assay [3], 103%; in [4], 101%; in assay [5] it was 85.9%; in assay [6], 95.6%. Besides, the growth in [7] is 103%; in assay [8], 92.5%; in assay [9], 97.8%; in assay [10], 109%.
`CCc1cccc2c1S/C(=C/c1ccc(Cl)cc1)C2=O`: the growth in assay [1] is 79.6%; in assay [2], 87.2%; in [3], 85.4%; in assay [4] it was 80.9%; in [5], 102%; in [6], 83.5%. Further, the growth in assay [7] is 91.7%; in [8], 97.4%; in assay [9], 100%; in assay [10] it was 108%.
Take `CCCCCCn1c(-c2ccc(C(=O)O/N=C(\N)c3ccc4c(c3)OCO4)cc2)nc(-c2ccccc2)c1-c1ccccc1`: the growth in [1] was -30.8% (active); in [2], 64.6%; in assay [3], 73.9%; in assay [4] it was 64.8%; in assay [5], 4.23% (active); in assay [6], -57.5% (active). Besides, the growth in assay [7] is -58.9% (active); in assay [8], -25.3% (active); in assay [9] it was -65.9% (active); in [10], 35.7%.
With `COc1ccc(/C=C(/C#N)n2nnc3cccc(F)c32)cc1`, the growth in assay [1] was 14.6%; in [2], 60.4%; in assay [3], 25.2%; in assay [4] it was 38.1%; in [5], 4.61% (active); in assay [6], -2.46% (active). Also, the growth is -24.6% (active) in [7], 37% in assay [8], 10.6% in assay [9] and 1.85% (active) in [10].
Consider `O=CN1N=C(c2ccc(Nc3ccnc4cc(Cl)ccc34)cc2)CC1c1ccccc1` (stereo not given), for which the growth in assay [1] was 48%; in [2], 65.3%; in assay [3], 81.3%; in assay [4] it was 49.8%; in [5], 44.4%; in [6], 16.3%. Further, the growth is 2.53% (active) in assay [7], 37.6% in [8], 31.4% in assay [9] and 55.2% in assay [10].
As to `Cc1ccc(C(=O)NCCNc2nccc(-c3c(-c4cccc(F)c4)nc4sccn34)n2)cc1`, the growth is 70.5% in [1]; 36.4% in [2]; 64.8% in assay [3]; 86.1% in [4]; 34.8% in [5]; 74.8% in [6]. The growth is 72.2% in [7], 31.2% in assay [8], 60.8% in [9] and 27.6% in assay [10].
Consider `O=C(N/N=C/[C@@H](O)[C@H](O)[C@H](O)CO)c1ccc(NC(=O)c2cccnc2)cc1`, for which the growth in assay [1] was 107%; in assay [2] it was 99.9%; in [3], 104%; in assay [4], 102%; in assay [5] it was 108%; in [6] it was 103%. For the same molecule, the growth was 99.3% in assay [7], 101% in [8], 106% in assay [9] and 107% in assay [10].
With `COc1ccc2cc(C(C)C(=O)Nc3ccc(-c4n[nH]c(=S)n4C4CCCCC4)cc3)ccc2c1` (stereo not given), the growth in assay [1] was 90.2%; in [2], 95.3%; in assay [3], 114%; in assay [4], 84.3%; in assay [5] it was 43.2%; in assay [6] it was 43.4%. Also, the growth in assay [7] was 64.8%; in assay [8] it was 41.2%; in assay [9], 78.4%; in [10], 75.5%.
